ChEMBL document CHEMBL1201862, “PubChem BioAssay data set” (2004)
The whole screen tested about 400,000 compounds, of which about 3,700 (0.93%) were called active. Another 3% or so got no clear call; they are omitted. The calls are words filed in the database; no cut-off is given here. The entries come from a sample that favours actives as a whole.

Target: T1, Vitamin D3 receptor (Homo sapiens) (UniProt P11473)
T1 sequence (whole entry): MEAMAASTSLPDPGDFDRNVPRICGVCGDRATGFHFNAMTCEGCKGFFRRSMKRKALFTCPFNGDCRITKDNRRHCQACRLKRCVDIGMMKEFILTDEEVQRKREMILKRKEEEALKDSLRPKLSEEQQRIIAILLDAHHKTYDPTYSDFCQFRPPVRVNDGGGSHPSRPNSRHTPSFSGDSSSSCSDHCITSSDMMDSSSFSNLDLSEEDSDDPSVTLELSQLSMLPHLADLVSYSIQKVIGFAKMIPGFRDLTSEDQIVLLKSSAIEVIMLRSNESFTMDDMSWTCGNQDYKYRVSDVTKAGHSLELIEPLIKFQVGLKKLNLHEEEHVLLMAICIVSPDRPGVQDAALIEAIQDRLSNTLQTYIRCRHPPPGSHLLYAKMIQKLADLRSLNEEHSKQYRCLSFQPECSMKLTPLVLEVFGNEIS
Assay: Inhibitors of the vitamin D receptor (VDR): qHTS. [Related pubchem assays (depositor defined):AID504855]
Assay type: functional

Potency, active:
COc1ccccc1/C=C/C(=O)c1cccs1 25.1 µM
O=C(/C=C/c1ccc(Cl)cc1)c1cccs1 3.16 µM
CCCc1nnc(NC(=O)C2C(=O)c3cccc4c3N(CC4)C2=O)s1 (stereo not drawn) 79.4 µM
